Bioassay records from PubChem.
p53ts 39C kill: p53ts cell cytotoxicity, nonpermissive temperature; H1299-p53A138V viability at 39C, ATP luminescence, 24 h; Potency, µM (top dose mostly 46.1 µM), actives largely listed as cytotoxic; hit rate 1.5% among 130,000; AID 902; note: nearly all actives have a fitted effect of over 55% in size
Peg3 imprint: inducers of genomic imprint erasure in mouse ES cells. mouse ES Peg3-LacZ reporter, beta-gal luminescence, 40 h. Potency, µM (series often up to 60.7 µM), usual class: activators. hit rate 0.02% among 110,000
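Each well holds 300 Peg3LacZ-Neo (maternal) female ES cells incubated 40 h at 37C, 5% CO2. LacZ is measured by BetaGlo luminescence, with AC50 and maximum efficacy derived from dose-response curves.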
p53ts 32C tox: kills p53ts cells at the permissive temperature; H1299-p53A138V at 32C, ATP luminescence viability, 24 h; Potency, µM (doses to about 46.1 µM), most hits filed as cytotoxic; hit rate 0.93% among 130,000; AID 924; note: nearly all actives have a fitted effect of over 55% in size
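Viability by ATPlite luminescence after 24 h compound treatment (up to 46 uM) at the permissive 32C. Cells are H1299 carrying p53 A138V. Scale runs from DMSO basal to 100 uM tamoxifen as full kill; AC50 from Hill fits.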
Numbers stand for hits; i = inactive; ? = inconclusive; nt = no result given; [ ] = dose if it differs, or a comment. Only some compounds are listed: those with a hit (about 1.6% of all), similar ones and a draw of the others. Calls come from the whole dose curve; as a rule, active = well fitted curve in the direction sought with a large enough effect; inconclusive = small, poorly fitted or top-dose-only effect, or another doubt; inactive = no such curve, though single readings can be large; an effect the other way counts as inactive or inconclusive.

SMILES | p53ts 39C kill | Peg3 imprint | p53ts 32C tox
c1csc(-c2nnc(-c3ccc(N4CCOCC4)cc3)o2)c1 | 12.6µM | i | 12.6µM
CC1CCN(C(=O)COC(=O)c2n[nH]c3ccccc23)CC1 | 10µM | i | ?
C[C@](N)(COP(=O)(O)O)C(=O)O | i | i | i
CC(=O)Oc1c(S(=O)(=O)c2ccc(C)cc2)c(C)nn1C(C)(C)C | i | i | i
CCOC(=O)Cc1c(C)nc2c(-c3cccc(Br)c3)c[nH]n2c1=O | 13µM | i | ?
Cc1c(Cl)cccc1Nc1nn2c(=O)c3ccc(C(=O)NCCC4=CCCCC4)cc3nc2s1 | i | i[10.9 µM] | i
CC1(C)CCC2=C(O1)c1ccccc1C(=O)C2=O | 5.01µM | i | 5.01µM
CCc1ccccc1NC(=O)CSc1nnc(COc2ccccc2Cl)o1 | i | i[10.9 µM] | i
Cc1ccc(C)c(N2CCN(c3cnn(-c4nc5ccccc5s4)c(=O)c3Cl)CC2)c1 | i | nt | nt
CCS(=O)(=O)c1ncc(Cl)c(C(=O)N(Cc2ccccc2)c2ccc(OC)cc2)n1 | 5.01µM | i[10.9 µM] | 20µM
Oc1ccc(Nc2nc3ccccc3n3cnnc23)cc1 | i | i[10.9 µM] | i
O=C(Nc1ccc(N2CCCC2=O)cc1)c1cccc(F)c1 | ? | i | ?
Cn1c(=O)c2c(nc(/C=C\c3cccc(Cl)c3)n2C)n(C)c1=O | i | nt | i
O=C(Nc1nc2c(F)cccc2s1)c1ccc2c(c1)OCCO2 | 5.01µM | i[10.9 µM] | 10µM
Cc1ccc(Nc2nc3c(c(=O)[nH]2)CCCC3)cc1 | i | nt | i
CCCN1C(=O)c2ccccc2NC1c1cc(OC)c(OC)c(OC)c1 (centres undefined) | i | nt | ?
COc1ccccc1NC(=O)c1ccc2oc(=O)c(S(=O)(=O)c3ccccc3)cc2c1 | i | i[10.9 µM] | i
Cc1cc(Cl)ccc1NC(=O)CS(=O)(=O)c1cccc2nsnc12 | i | i[10.9 µM] | i
COC(=O)c1c(SCC(=O)Nc2ccccc2OC)[nH]c2ccccc2c1=O | ? | i[10.9 µM] | i
COc1ccc(N(Cc2ccccc2)C(=O)c2nc(SC)ncc2Cl)cc1 | i | i[10.9 µM] | i
Fc1ccc2[nH]c(-c3cccs3)cc2c1 | i | i[10.9 µM] | i
CCOc1ccc(NC(=O)c2sc3nc4c(cc3c2N)CCCCCC4)cc1 | 12.6µM | i[10.9 µM] | ?
O=c1[nH]c(Nc2nc3ccccc3o2)nc2c1CCCC2 | ? | nt | 12.6µM
CC(C)(C)NC(=O)NC(=O)COc1ccccc1C#N | 12.6µM | i | 12.6µM
COc1ccc(S(=O)(=O)NCc2ccc3c(c2)CCN3C(C)=O)cc1OC | i | i[10.9 µM] | i
SMILES | p53ts 39C kill | Peg3 imprint | p53ts 32C tox
CCCCNC(=O)CN1CCN(c2ncc(NC(=O)c3ccc(Cl)cc3)cc2C(=O)O)CC1 | i | i[10.9 µM] | i
CCc1ccc2occ(CC(=O)Nc3c(C(=O)Nc4ccc(Cl)cc4)oc4ccccc34)c2c1 | i | i[10.9 µM] | i
COc1ccc(CNC(=O)CCn2c(=O)c3cccn3c3ccc(F)cc32)cc1OC | i | ? | i
CCN(CC)CCNC(=O)c1ccc2c(=O)n3nc(Nc4cccc(Cl)c4C)sc3nc2c1 | 20µM | i[10.9 µM] | ?
CCN(CC)CCNC(=O)Nc1ccc2c(c1)N(Cc1ccccc1)C(=O)c1ccccc1S2 | 20µM | i[10.9 µM] | i
N#Cc1c(N2CCCC2)nc(N)c2c(N)nc(N3CCCC3)cc12 | i | i | 13µM
Cc1c(C(=O)N(C)C)sc2c1c(=O)n(-c1ccc(Cl)c(Cl)c1)c(=O)n2CC(=O)Nc1cccc(C(F)(F)F)c1 | i | i[10.9 µM] | i
Cc1ccc(NC(=O)N2CC3CCCN3c3ccccc32)cc1C (centres undefined) | i | i[10.9 µM] | ?
c1csc(CNc2ccnc(-c3ccc4c(c3)OCO4)n2)c1 | 10µM | i | 12.6µM
Cc1ccc2nc(-c3ccc(C)c(NC(=O)CSc4ccc(Cl)cc4)c3)oc2c1 | i | i[10.9 µM] | i
COc1ccc(-n2c(C)cc(/C=N/Nc3nnc(C)n3N)c2C)cc1 | 10µM | nt | ?
COc1cccc(Cn2c(=O)c(CCc3ccccc3)nc3cnc(N4CCOCC4)nc32)c1 | i | ? | i
O=c1cnc2cnc(Oc3ccccc3)nc2n1C1CC1 | i | ? | i
COc1cccc(-c2nccc(NCc3cccs3)n2)c1 | 12.6µM | i | ?
CCOc1ccc(N(CC)C(=O)c2cc3c(s2)-c2ccc(Cl)cc2SC3)cc1 | 20µM | i[10.9 µM] | i
Cc1ccccc1-c1nc2ccccc2[nH]1 | i | nt | i
COc1cc(/C=C/C(=O)N2CCC=CC2=O)cc(OC)c1OC | ? | i | 3.2µM
CN(C)/C=C1/Sc2ccccc2C1=O | i | nt | i
CN(c1ccccc1)S(=O)(=O)c1ccc(NC(=O)c2nc(S(C)(=O)=O)ncc2Cl)cc1 | 3.16µM | i[10.9 µM] | ?
Cc1ccc(C)c(Nc2nn3c(=O)c4ccc(C(=O)NCCc5ccccc5)cc4nc3s2)c1 | 3.2µM | i[10.9 µM] | i
Cc1ccccc1-c1nc(N2CCNCC2)c2ccccc2n1 | i | i | i
Cc1ccc(S(=O)(=O)c2c(C)nn(C(C)(C)C)c2OC(=O)c2ccc(Br)o2)cc1 | i | i | 10µM
CCCCCN1C(C(=O)c2ccccc2)=C(OC(=O)CC)c2ccccc2S1(=O)=O | i | i[10.9 µM] | ?
Cc1cccc(NC(=O)CN(C)S(=O)(=O)c2ccc3c(c2)c(=O)n(C)c(=O)n3C)c1C | i | i[10.9 µM] | i
COc1ccc(Cl)cc1NC(=O)C(=O)NCc1ccc(Cl)cc1 | i | i[10.9 µM] | i
SMILES | p53ts 39C kill | Peg3 imprint | p53ts 32C tox
O=C(NC1(C(F)(F)F)C(=O)Nc2c1c(=O)[nH]c(=O)n2-c1ccccc1)c1ccccc1Cl (centres undefined) | i | i[10.9 µM] | i
COc1ccccc1CNC(=O)CN1C(=O)c2cccnc2Oc2ccccc21 | i | i[10.9 µM] | i
CC(C)c1ccc(CNC(=O)c2ccc(N3CCCC3)c(NC(=O)NCc3ccc(F)cc3)c2)cc1 | i | i[10.9 µM] | i
NCCCCCCNS(=O)(=O)c1ccc2c(Cl)cccc2c1 | 32µM | i | i
c1ccc(CNc2ccnc(-c3ccc4c(c3)OCO4)n2)cc1 | ? | i | ?
CCOc1ccc2nc(N3CCCC(C(=O)NCCCN4CCOCC4)C3)sc2c1 (centres undefined) | i | i | 10µM
CN1CCN(c2ncc3ncc(=O)n(C[C@H]4CCCO4)c3n2)CC1 | i | i | i
CCCS(=O)(=O)c1ncc(Cl)c(C(=O)N(Cc2ccccc2)Cc2ccco2)n1 | 3.16µM | i[10.9 µM] | ?
CCOC(=O)Cc1c(C)nc(-c2ccccc2)[nH]c1=O | i | i | i
CCOc1ccccc1N(CC(=O)NCCSc1ccccc1)S(=O)(=O)c1ccccc1 | i | i[10.9 µM] | i
CCOc1ccc(CCNC(=O)Cn2c(-c3cccs3)cc3cc(F)ccc32)cc1OCC | 7.9µM | i[10.9 µM] | i
Clc1ccccc1-c1nc(-n2ccnc2)c2ccccc2n1 | i | i | i
CN1C(=O)c2ccccc2Sc2ccc(NC(=O)NCc3cccc(Cl)c3)cc21 | i | i[10.9 µM] | i
CCOc1ccc2nc(N3CCCC(C(=O)NCCc4ccc(Cl)cc4)C3)sc2c1 (centres undefined) | ? | i[10.9 µM] | i
Cc1oc2ncn(C)c(=O)c2c1C(=O)N1CCN(c2cccc(C(F)(F)F)c2)CC1 | i | i[10.9 µM] | i
COc1ccccc1Nc1nn2c(=O)c3ccc(C(=O)NC(C)c4ccccc4)cc3nc2s1 (centres undefined) | i | i[10.9 µM] | i
COc1ccc(C)cc1Nc1nc(N)c2cc(OC)c(OC)cc2n1 | 20µM | i[10.9 µM] | 20µM
